The record followed here is PubChem BioAssay (NCATS).

Inconclusive results are not listed. A number with no mark means an inactive call. Calls of active or inactive are those of the source. Calls follow the shape of the dose curve; as a rule, active = well fitted curve in the direction sought with a large enough effect; inconclusive = small, poorly fitted or top-dose-only effect, or another doubt; inactive = no such curve, though single readings can be large; an effect the other way counts as inactive or inconclusive.

Experiment [1] concerns the target Rap guanine nucleotide exchange factor 3 (Homo sapiens) (UniProt O95398). Kind of experiment: Confirmatory qHTS for antagonist of cAMP-regulated guanine nucleotide exchange factor 3 (EPAC1) (AID 1645880). Also: nearly all actives have a fitted effect of over 55% in size. Also: potency is read from the fitted curve at half-maximal effect. The procedure, abridged: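 Released BODIPY-GDP fluoresces less than Rap1-bound BODIPY-GDP; the signal is followed at 480/540 nm at 5-min intervals over 30 min, after 5 min at room temperature. Reactions contain 100 nM EPAC1, 250 nM RAP1B-BODIPY-GDP and 50 uM GDP; results are normalized to ATA and DMSO.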
Background: In qHTS, concentration-response curves come from the screen itself.

Experiment [2] has the same target. Kind of experiment: Confirmatory qHTS for agonist of cAMP-regulated guanine nucleotide exchange factor 3 (EPAC1) (AID 1645881).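 Also: EPAC1 catalysed release of BODIPY-GDP from Rap1B seen as fluorescence loss; 100% = effect of cAMP agonist control; nearly all actives have a fitted effect of over 75% in size.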
In experiment [3] the target is Rap guanine nucleotide exchange factor 4 (Homo sapiens) (UniProt Q8WZA2). Kind of experiment: Confirmatory qHTS for agonist of cAMP-regulated guanine nucleotide exchange factor 4 (EPAC2) (AID 1645884).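 Also: nucleotide exchange releases bodipy-GDP from Rap1 and this lowers its fluorescence; % is scaled to controls: 0 for no effect and ±100 for the full control effect; nearly all actives have a fitted effect of over 65% in size.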
Experiment [4] shares this target. Kind of experiment: Confirmatory qHTS for antagonist of cAMP-regulated guanine nucleotide exchange factor 4 (EPAC2) (AID 1645885). Also: nearly all actives have a fitted effect of over 25% in size. Also: potency is read from the fitted curve at half-maximal effect. As to activity change, negative = inhibition: % is scaled to controls: 0 for no effect and ±100 for the full control effect.
In experiment [5] the target is Rap guanine nucleotide exchange factor 3 (Homo sapiens) (UniProt O95398). Kind of experiment: Counterscreen qHTS for antagonist of cAMP-regulated guanine nucleotide exchange factor 3 (EPAC1) (AID 1645888). Also: % of control where 0% means no effect. The procedure, abridged:
(§1)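 Rap1B–BODIPY-GDP (250 nM) with 50 uM GDP; compounds pin-transferred to 9.74 nM–152 uM final (activator) or from 7.32 nM upwards (inhibitor). Fluorescence Ex/Em 480/540 nm read at 5 and 30 min, then after adding cAMP or buffer, at room temperature.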
On the technique in general: The purpose of a counterscreen is to sort out artefacts and off-target activity.

Experiment [6] has the same target. Kind of experiment: Counterscreen qHTS for agonist of cAMP-regulated guanine nucleotide exchange factor 3 (EPAC1) (AID 1645889). Also: nearly all actives have a fitted effect of over 40% in size. Also: potency is read from the fitted curve at half-maximal effect. As to activation: % of control where 0% means no effect. The procedure, abridged:
as §1

Sequence of Rap guanine nucleotide exchange factor 3 (Homo sapiens) (O95398 whole entry, looked up): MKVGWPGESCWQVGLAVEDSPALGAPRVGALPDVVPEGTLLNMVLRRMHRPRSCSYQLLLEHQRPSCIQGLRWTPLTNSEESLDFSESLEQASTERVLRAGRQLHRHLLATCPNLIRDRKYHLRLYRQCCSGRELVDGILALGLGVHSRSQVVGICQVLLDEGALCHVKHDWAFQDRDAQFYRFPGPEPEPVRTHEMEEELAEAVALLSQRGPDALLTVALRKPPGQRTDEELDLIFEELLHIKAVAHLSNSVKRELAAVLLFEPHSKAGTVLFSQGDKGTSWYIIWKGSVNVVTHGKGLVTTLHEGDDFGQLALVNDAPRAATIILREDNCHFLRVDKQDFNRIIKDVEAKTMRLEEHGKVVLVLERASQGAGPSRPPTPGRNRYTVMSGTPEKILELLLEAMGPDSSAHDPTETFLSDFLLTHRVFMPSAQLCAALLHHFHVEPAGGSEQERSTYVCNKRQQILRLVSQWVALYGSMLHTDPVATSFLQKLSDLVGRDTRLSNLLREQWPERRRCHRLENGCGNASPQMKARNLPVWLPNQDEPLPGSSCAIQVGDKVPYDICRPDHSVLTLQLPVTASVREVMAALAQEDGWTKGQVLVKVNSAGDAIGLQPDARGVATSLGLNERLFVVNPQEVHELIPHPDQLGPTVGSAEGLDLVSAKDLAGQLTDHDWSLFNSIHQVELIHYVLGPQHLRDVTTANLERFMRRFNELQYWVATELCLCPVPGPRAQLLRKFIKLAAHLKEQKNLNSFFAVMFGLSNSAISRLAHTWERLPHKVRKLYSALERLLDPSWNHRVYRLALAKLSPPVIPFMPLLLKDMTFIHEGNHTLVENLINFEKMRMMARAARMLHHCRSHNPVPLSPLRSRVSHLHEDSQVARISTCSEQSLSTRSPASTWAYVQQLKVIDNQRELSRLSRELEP
Sequence of Rap guanine nucleotide exchange factor 4 (Homo sapiens) (Q8WZA2 whole entry, looked up): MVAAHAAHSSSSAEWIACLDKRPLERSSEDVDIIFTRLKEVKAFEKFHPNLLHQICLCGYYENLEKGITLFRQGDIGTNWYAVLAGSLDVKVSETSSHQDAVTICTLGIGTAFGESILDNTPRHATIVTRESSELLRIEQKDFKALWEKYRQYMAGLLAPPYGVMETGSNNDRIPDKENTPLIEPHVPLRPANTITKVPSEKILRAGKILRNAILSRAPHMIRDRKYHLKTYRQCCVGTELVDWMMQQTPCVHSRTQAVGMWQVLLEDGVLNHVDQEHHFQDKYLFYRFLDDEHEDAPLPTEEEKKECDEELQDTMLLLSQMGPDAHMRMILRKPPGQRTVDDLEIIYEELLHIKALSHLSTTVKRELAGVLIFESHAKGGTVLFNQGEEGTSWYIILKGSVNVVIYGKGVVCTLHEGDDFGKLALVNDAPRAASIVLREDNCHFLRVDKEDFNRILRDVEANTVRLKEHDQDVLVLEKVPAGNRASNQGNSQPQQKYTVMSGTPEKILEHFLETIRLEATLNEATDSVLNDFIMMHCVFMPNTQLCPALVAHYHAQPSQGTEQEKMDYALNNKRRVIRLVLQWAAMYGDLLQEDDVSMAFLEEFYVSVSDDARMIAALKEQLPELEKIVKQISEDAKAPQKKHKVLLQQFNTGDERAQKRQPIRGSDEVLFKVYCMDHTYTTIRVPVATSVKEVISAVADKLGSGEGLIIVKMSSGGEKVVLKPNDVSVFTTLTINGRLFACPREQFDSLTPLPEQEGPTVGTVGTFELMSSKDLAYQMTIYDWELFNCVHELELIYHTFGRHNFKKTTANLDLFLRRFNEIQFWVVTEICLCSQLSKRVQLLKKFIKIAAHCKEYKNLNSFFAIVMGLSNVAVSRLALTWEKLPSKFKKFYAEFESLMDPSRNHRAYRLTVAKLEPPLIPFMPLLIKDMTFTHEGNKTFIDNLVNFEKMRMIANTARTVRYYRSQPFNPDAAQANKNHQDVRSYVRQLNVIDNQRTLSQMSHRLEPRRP

As for `Cc1cc(Br)c2c(c1)C(O)(N1CCCCC1C)C(=O)N2` (stereo not given), the Potency entry in experiment [1], in experiment [2] and in experiment [4] was “inactive” in each case. Moreover, the activation in experiment [3] was 10.3% [at 17.1 µM, percent relative to cAMP agonist control]; in experiment [6] it was 19.4% [at 30.8 µM]. In experiment [5], the activity change, negative = inhibition is -0.193% [at 30.8 µM].

`O=C1c2cc(O)c(O)cc2OC(c2ccc(O)c(O)c2)C1O` (stereo not given): the Potency in experiment [1] was 42.6 µM (active). For the same compound, the Potency entry in experiment [2], in experiment [3], in experiment [4], in experiment [5] and in experiment [6] was “inactive” each time.

As for `CCCCCN(C(=O)CCC(=O)OCc1ccc(C(C)C)cc1)c1c(N)n(CCCC)c(=O)[nH]c1=O`, the Potency entry in experiment [1], in experiment [2], in experiment [3], in experiment [4], in experiment [5] and in experiment [6] was “inactive” throughout.

For the compound `CN1C(=O)/C(=C\c2ccc(N(C)C)cc2)OC1=S`, the Potency entry in experiment [1], in experiment [2], in experiment [3], in experiment [4] and in experiment [5] was “inactive” in each case. Further, the Potency in experiment [6] was 15.8 µM (active).

On to `Cc1ccc(-c2csc(NC(=O)/C=C/c3ccco3)c2C(=O)O)cc1`, for which, in experiment [1], the Potency is 25.1 µM (active). Besides, the Potency entry in experiment [2] and in experiment [4] was “inactive” in each case. The activation in experiment [3] is 5.44% [at 17.1 µM, percent relative to cAMP agonist control]; in experiment [6], 18.5% [at 30.8 µM]. The activity change, negative = inhibition in experiment [5] was -12.5% [at 30.8 µM].

`CN1CCN(C(c2ccccc2Cl)c2sc3nc(-c4ccco4)nn3c2O)CC1` (stereo not given): the Potency result in experiment [1], in experiment [2], in experiment [3], in experiment [5] and in experiment [6] was “inactive” in each case. The outcome in experiment [4] is “inactive [at 12.7 µM]”.

`NC(=O)c1sc(=S)n2c1[nH]c(=O)c1sccc12`: in experiment [1], the Potency is 16.9 µM (active). Further, the Potency entry in experiment [2], in experiment [3], in experiment [4], in experiment [5] and in experiment [6] was “inactive” in each case.

As to `C=CCc1ccccc1Oc1cc(OC)nc(N)n1`, the Potency entry in experiment [1], in experiment [2] and in experiment [4] was “inactive” each time. The activation in experiment [3] was -1.65% [at 17.1 µM, percent relative to cAMP agonist control]; in experiment [6], -1.76% [at 30.8 µM]. In addition, in experiment [5], the activity change, negative = inhibition is -22.4% [at 30.8 µM].

On to `CC(C)(C)C(=O)Nc1ccc2nc(SCC(=O)N3CCc4ccccc43)sc2c1`, for which the Potency result in experiment [1], in experiment [2], in experiment [3], in experiment [4], in experiment [5] and in experiment [6] was “inactive” each time.

On to `CCOc1ccc(N2C(=O)Nc3ccccc3C2(O)C(=O)NCc2ccc(C)cc2)cc1` (stereo not given), for which the Potency entry in experiment [1], in experiment [2] and in experiment [4] was “inactive” throughout. Moreover, the activation in experiment [3] is -4.83% [at 17.1 µM, percent relative to cAMP agonist control]; in experiment [6] it was 7.84% [at 30.8 µM]. The activity change, negative = inhibition in experiment [5] is -5.47% [at 30.8 µM].

As to `CC1(C(=O)NS(=O)(=O)c2ccc(Cl)s2)CCN1C(=O)C1(c2ccc(Cl)cc2)CCC1` (stereo not given), the Potency in experiment [1] was 9.53 µM (active); in experiment [4], 8.49 µM (active). Moreover, the Potency entry in experiment [2], in experiment [3], in experiment [5] and in experiment [6] was “inactive” in each case.

Regarding `CCCCN(C(=O)CSCC(=O)Nc1ccc(C)cc1)c1c(N)n(CCCC)c(=O)[nH]c1=O`, the Potency entry in experiment [1], in experiment [2] and in experiment [4] was “inactive” throughout. Besides, the activation is 4% [at 17.1 µM, percent relative to cAMP agonist control] in experiment [3] and 6.23% [at 30.8 µM] in experiment [6]. Also, the activity change, negative = inhibition in experiment [5] was -21.2% [at 30.8 µM].

On to `CCN(CC)c1nc(C#N)cc(-c2ccc(OC)cc2)n1`, for which the Potency entry in experiment [1], in experiment [2], in experiment [3], in experiment [4], in experiment [5] and in experiment [6] was “inactive” throughout.

For `O=C(c1ccc(Br)o1)N1CCN(c2ccc3nnc(-c4ccc(F)cc4)n3n2)CC1`, the Potency result in experiment [1], in experiment [2] and in experiment [4] was “inactive” in each case. The activation is -1.27% [at 17.1 µM, percent relative to cAMP agonist control] in experiment [3] and 25.2% [at 30.8 µM] in experiment [6]. Further, the activity change, negative = inhibition in experiment [5] is -4.8% [at 30.8 µM].

With `C=CCc1cc(/C=C/c2nc(O)c([N+](=O)[O-])c(=O)[nH]2)cc(OC)c1O`, in experiment [1], the Potency is 33.8 µM (active). For the same compound, the Potency entry in experiment [2], in experiment [3], in experiment [4], in experiment [5] and in experiment [6] was “inactive” in each case.

Regarding `Cc1ccc(S(=O)(=O)N2[C@@H](c3ccc(Cl)cc3)C(C(=O)O)=CC[C@H]2c2ccc(Cl)c(Cl)c2)cc1`, the results for the Potency in experiment [1] and in experiment [4] were 75.7 µM (active) and 47.8 µM (active), respectively. For the same compound, the Potency entry in experiment [2], in experiment [3], in experiment [5] and in experiment [6] was “inactive” each time.

Turning to `Nc1c(C(=O)c2ccccc2)sc2nsc(SCCN3CCOCC3)c12`, the Potency result in experiment [1], in experiment [2], in experiment [3], in experiment [4], in experiment [5] and in experiment [6] was “inactive” throughout.

On to `O=C(c1ccc(CSCc2ccccc2F)o1)N1CCN(c2ccc(N3CCOCC3)nn2)CC1`, for which the Potency result in experiment [1], in experiment [2] and in experiment [4] was “inactive” in each case. Further, the activation is 3.73% [at 17.1 µM, percent relative to cAMP agonist control] in experiment [3] and 14.5% [at 30.8 µM] in experiment [6]. The activity change, negative = inhibition in experiment [5] is -4.38% [at 30.8 µM].

For `CCN(CC)c1nc(C)nc2c1sc(=S)n2C`, the Potency entry in experiment [1], in experiment [2], in experiment [3], in experiment [4], in experiment [5] and in experiment [6] was “inactive” each time.

With `CN(C)c1ccc(C(O)c2cc3ccccc3s2)cc1` (stereo not given), the Potency result in experiment [1], in experiment [2], in experiment [3], in experiment [4], in experiment [5] and in experiment [6] was “inactive” in each case.
